The target of this experiment is RUNX1 (UniProt Q01196). Kind of experiment: RUNX1 binding intensity (PBM fluorescence), RUNX1 alone (arbitrary fluorescence units); higher = stronger binding. The note with it: RUNX1 concentration 2 nM; ETS1 concentration 0 nM. The procedure:
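Cooperative gcPBM on 36-bp genomic probes with neighbouring ETS1 and RUNX1 sites. Recombinant human RUNX1 (2 nM) was incubated alone or with ETS1 (25 nM) and detected with anti-RUNX1 antibody plus Alexa488 secondary. Values are medians over 4 replicate spots; the RUNX1+ETS1 data were normalised to the RUNX1-only data. The probes sit in constant array flanks that are not printed.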
Sequence of RUNX1 (Q01196 whole entry): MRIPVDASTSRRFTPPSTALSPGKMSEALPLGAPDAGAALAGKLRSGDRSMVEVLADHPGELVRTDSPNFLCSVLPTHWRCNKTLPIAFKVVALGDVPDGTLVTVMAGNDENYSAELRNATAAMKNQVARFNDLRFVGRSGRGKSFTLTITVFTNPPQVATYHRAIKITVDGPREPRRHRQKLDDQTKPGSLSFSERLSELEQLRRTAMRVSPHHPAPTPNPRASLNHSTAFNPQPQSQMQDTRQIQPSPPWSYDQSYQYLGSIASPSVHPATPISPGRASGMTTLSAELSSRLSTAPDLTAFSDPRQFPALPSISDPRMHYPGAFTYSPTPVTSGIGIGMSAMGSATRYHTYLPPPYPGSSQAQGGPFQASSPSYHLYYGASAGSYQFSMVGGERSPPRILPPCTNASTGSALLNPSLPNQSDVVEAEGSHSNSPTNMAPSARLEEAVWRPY
In turn, ACGGTGCGTTTCCCCAACTACACCGCACGTCACGGA yielded an RUNX1 binding intensity of 988.
ATAAACAGGAAGCTGAGTATGTGACCACAGACATTC had an RUNX1 binding intensity of 840.
As for CTCCGCCTTTCACTTCCTAGTAACCGCCCTCCCTTG, the RUNX1 binding intensity turned out to be 2190.
On to ATTCCTAGAGAGGAAATGCGGGCTCAGGGTGTCGGC, for which the RUNX1 binding intensity amounted to 754.
CACTTCCTATCGCTACATAACAAATTACCACAGACT returned an RUNX1 binding intensity of 2490.
Sequence ACATTTCCTTTTGGTATTTAAAGTAACCACACAGAA showed an RUNX1 binding intensity of 1060.
TACAACTTGCAACGGAAACCACTTCAGGTTCATTAC: the RUNX1 binding intensity came to 847.
Next, ACAACTTCCTGTGGGATTTTTGGTGTCTGCGGCTCA: 811; CCCCTACTTCCCTTTTTGCTGGGCCGCAGTTTCGGT: 1490; CCCCACCCAGACAGGAAACTGTGGCTTCTATCAGAT: 820.
Turning to CTTCTTTCCAGAGGATGTGGCTTCAGCGGGAGAGCT, the RUNX1 binding intensity is 817.
Take TGTTTTCGCTCTTCCTGGCCTTGCGGGCAGCCAGGA: the RUNX1 binding intensity worked out at 1060.
In turn, GTCACCATTTCCGGGCCTCCGCGGTGTCCCCACCCC showed an RUNX1 binding intensity of 1040.
The sequence ACCCCAAGCCCAGGATGTGGTTTGGCCACTATTGAG registered an RUNX1 binding intensity of 859.
The sequence GGCTTCCGCCGCCACCACTGCCCCTCAACCGCCACG yielded an RUNX1 binding intensity of 1110.
Sequence CGTCACTTCCCACGCGACTGCCTGCGGGAAACATGG yielded an RUNX1 binding intensity of 1150.
With TGGGCTTTGCAGGAAGCTGTGGTTCACCTACAGCCT, the RUNX1 binding intensity stood at 692.
Take TTACGTTAAGGAGGAAACTCTGTGGTTAAACTGTAG: the RUNX1 binding intensity came to 1230.
The sequence TGGAGTGGAGGAAGTGGTGTTACCACAGCTCAGAGG registered an RUNX1 binding intensity of 726.
Turning to GAAGCAGACAGGAAGTGGGTCTGAGCGGTGGAGGGA, the RUNX1 binding intensity stood at 690.
To ACTCCAGAGGAAGTGGCAAGACGAGCGCGGTAACGG belongs 728; to GGTTCATTTCCTTTTCCTCCTTGTGGTATAAAAGAG, 1210; to GGTCTCACCGCTCTTCCGCTTGCGGTTTCGGGGGCC, 2320.
In the case of CCGCCCTAGAGCAGGAAATAGCGGTCAGCGCCAGCT, the RUNX1 binding intensity was 857.
Sequence ATCCCACTATAGGAAGCTTCTCTGTGGTTTTGAGCC returned an RUNX1 binding intensity of 1370.
To GAAGCGGAAGTCGCTGAGGGGTGGTGAAGCGGTTGG belongs 710.
In turn, AGAGCCACATCCCGCGCAGAGGACCGCGGCGACCGG returned an RUNX1 binding intensity of 764.
The sequence CACTCCCCGAATCCGGTCTGCGGCGCGCTCGGGGCC came in with an RUNX1 binding intensity of 774.
To CCAGACCCGGCGGAACTACCGTGCCCACAAGGCAGC belongs 876; to CATCAAGTATTTCCTCACGCAAGCAACCGCATCCAT, 1180; to TATGTGTTTTAGGCAGGATGTGGGTTTTAGTCTTTC, 840.
The sequence ACTGAACAAACCGGATGTGGTTCCCACCTGCAATCT returned an RUNX1 binding intensity of 850.
The sequence ACCCTGAAATTACCCGGATGTGGTCCCCGCGCGCGC displayed an RUNX1 binding intensity of 898.
The sequence GTGGAAAGGAAATGTGTCATCTGTGGTTTGGTTTTA showed an RUNX1 binding intensity of 1060.
On to GAAAGACAGGATGTGGGATAGATCTCAACCACCTTT, for which the RUNX1 binding intensity is 817.
In turn, GCCCCAGCCCCCGGATGTGGTGACAGAATCGATACT came in with an RUNX1 binding intensity of 811.
To GCTTACACTTCCTCCCTGAACCCCTGCGGTTTCACA belongs 4160.
In turn, TCAGAACCAGGAAACTGAAGGCGGTTACTCCACATA registered an RUNX1 binding intensity of 742.
With AAGACACCAACGCTCGGAAACCGCCAGACACCAACG, the RUNX1 binding intensity was found to be 945.
AGGGCTGAAACAGGATGTGGTGAGTGAGGTAGGGTG returned an RUNX1 binding intensity of 816.

The values above are taken from the supplement of paper PMC10681739.
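Further: Full-length recombinant human RUNX1 bound to double-stranded 36-bp genomic probes on a high-density microarray, scored as Alexa488 fluorescence per spot via anti-RUNX1 antibody, median of four replicate spots.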
